# From PubChem
# This is one part of a sample in which hits are shown more often than they occur.
# Tgondii IFNg – T. gondii growth inhibition with IFN-gamma, primary screen, cell-based. actives 3.8% (n = 69,000). Toxoplasma gondii growth in IFN-gamma-treated host cells; active compounds read low. activity change, negative = inhibition, % (concentration not given with the values). AID 1259416, 2018; in the data active = activity change below about -70%, passing the limit was not always enough;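 also: host cells are HeLa cells infected with Toxoplasma gondii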
# The depositor's hits bear a star; i = inactive; ! = not confirmed by another sample.
SMILES,Tgondii IFNg
O=C(Cn1nnc(-c2ccccc2NC(=O)c2ccccc2)n1)NC1CCCCC1,-4.0
COc1ccc2c(c1)NC1(CCN(S(=O)(=O)c3ccc(C)cc3)CC1)c1cccn1-2,23.1
COc1ccc(-c2nc(CN(c3ccc(OC)cc3)S(=O)(=O)c3cccs3)c(C)o2)cc1,-46.3
CO[C@H]1CN(C)C(=O)c2cc(NC(=O)c3cnccn3)ccc2OC[C@@H](C)NC[C@@H]1C,-0.4
CNC(=O)c1ccc(-c2ccc(CNC(=O)COC)cc2)nc1C,-73.9*
Cn1c(=O)n(CCc2ccccc2)c2ccc(C(=O)O)cc21,-2.7
COC[C@H]1CCC2C(CCN2C(=O)CCc2ccccc2)O1 (some centres undefined),-24.8
COc1ccccc1-n1cc(C(=O)N2CCC3(CN(C)C(=O)O3)C2)cn1 (centres undefined),6.1
Cn1cc(C(CNC(=O)Nc2ccccc2Cl)c2cccnc2)c2ccccc21 (centres undefined),i
CN(C)[C@@H]1CCN(C(=O)C2CCOCC2)[C@H]1Cc1ccncc1,1.3
O=C(NCc1cccnc1)c1c(O)c2ccccc2n(-c2ccccc2)c1=O,-5.1
Cc1cc(C)c(S(=O)(=O)N2CCC3(CC2)Nc2cc(C)ccc2-n2cccc23)c(C)c1,15.2
COc1ccc(CNCc2cccc(OC)c2OC)cc1,-7.5
COc1ccc(S(=O)(=O)N2CC3CCC2C3Oc2cccnc2)cc1 (centres undefined),-4.4
COc1cccc(CN2CCC3(CCN(S(=O)(=O)C4CC4)C3)C2=O)c1 (centres undefined),-11.2
CCN(CC)CCOC(=O)c1ccc(N)cc1,11.6
COc1ccc(C(O)c2nccc3cc(OC)c(OC)cc23)cc1OC (centres undefined),-0.2
CC(C)CNC(=O)C1=NOC2(CCN(Cc3ccc(C(C)C)cc3)C2)C1 (centres undefined),-82.4*
CNC(=O)c1cc(C2CCC(CNC(=O)c3cnc(N(C)C)nc3)CC2)nc2ccccc12 (centres undefined),1.0
O=C(NCc1ccc(F)cc1F)c1c(O)c2cccnc2[nH]c1=O,51.5
OCCOCCN1CCN(C2=Nc3ccccc3Sc3ccccc32)CC1,-4.5
Cc1nc(-c2cc(C(=O)NCCO)c3ccccn23)cs1,-11.9
Cc1noc(C)c1C1CCCN1C(=O)c1cc2n(n1)CCCN(C)C2 (centres undefined),-46.4
CC(=O)CCc1c(C)c2cccc(C)c2[nH]c1=O,25.3
Cc1nc(-c2ccc(Cl)cc2)sc1-c1csc(-c2ccc(Cl)cc2)n1,-15.0
SMILES,Tgondii IFNg
CC(=O)N1CCC2(CC1)OC(=O)C(C)=C2C(=O)NCCCN1CCCCC1,16.6
COC(=O)CCC(=O)N1CCC2(CC1)CC[C@@]1(C(=O)N3CCCC3)CN(C)C[C@H]21,-2.1
CCn1nc(C)c(C(C)NC(=O)C(C)n2cc(Cl)cn2)c1C (centres undefined),1.8
Cc1cn([C@H]2O[C@@H](CO)[C@H](O)[C@@H]2F)c(=O)[nH]c1=O,18.0
CSc1nsc(SC)c1-c1nn[nH]n1,1.1
COc1cc2ncnc(Nc3ccc(F)c(Cl)c3)c2cc1OCCCN1CCOCC1,5.7
Cc1ccc(S(=O)(=O)CCC(=O)N2CCC(c3cc4cccnc4c(=O)[nH]3)CC2)cc1,-20.5
CCc1ccccc1NC(=O)N1CCC2(CC1)c1cccn1-c1ccc(C)cc1N2CC,205.9
CCc1cnc(C)nc1-c1ccc(-c2ccn[nH]2)cc1,-0.6
Cc1ccc(-c2nc(Cn3nnc(C(=O)NCc4ccc5c(c4)OCO5)c3C)c(C)o2)cc1,-45.0
O=C(/C=C\n1cnc(-c2cc(C(F)(F)F)cc(C(F)(F)F)c2)n1)NNc1cnccn1,-68.9
CCOc1cccc(C2c3[nH]c4ccccc4c3CCN2C(=O)c2cccnc2)c1 (centres undefined),189.0
COC(C)c1ccc(-c2ccc(OC(C)C)nn2)cc1 (centres undefined),135.5
Cc1nn(CCO)c(C)c1CN(C)Cc1cnn(-c2ccccc2)c1,2.7
Cc1ccc(S(=O)(=O)Nc2ccc3c(c2)C(=O)N([C@H](C)CO)C[C@H](C)[C@@H](CN(C)S(=O)(=O)c2cccs2)OCCCC[C@@H](C)O3)cc1,-46.6
Cc1cccc(Nc2nc(C(=O)NC3CCCC3)nc3ccccc23)c1,-64.8
CC(=O)c1cccc(-c2ccc(C(=O)N3CCC(CN4CCCC4=O)CC3)cn2)c1,107.9
C=CCSc1ncnc2c1sc1nc(C)cc(C)c12,99.1
Cc1ccc(-c2nc3c(s2)CN(S(=O)(=O)c2ccc(F)cc2F)CC3)cc1,-87.7*
CCN1c2cc(C)ccc2-n2cccc2C12CCN(C(=O)Nc1ccccc1C(F)(F)F)CC2,108.2
CCN1C(=O)C2(CCN(C(=O)N(C)C)CC2)CC12CCN(S(=O)(=O)C1CC1)CC2,-4.9
COc1ccc(S(=O)(=O)N(C)C[C@@H]2Oc3c(NC(=O)c4nc5ccccc5s4)cccc3C(=O)N([C@H](C)CO)C[C@@H]2C)cc1,-40.2
C[C@@H]1COC(Nc2ccc3ncnc(Nc4ccc(OCc5nccs5)c(Cl)c4)c3c2)=N1,-73.0*
Cc1ccc(N2Cc3ncn(C)c3C(C(=O)O)C2)nn1 (centres undefined),16.9
COc1ncccc1-c1[nH]cnc1-c1ccccc1,-15.3
SMILES,Tgondii IFNg
Cc1ccccc1CN1CCC2(CCN(S(=O)(=O)Cc3ccccc3)C2)C1 (centres undefined),7.4
Cc1ccc2nc(-c3ccc(-c4ccccc4)s3)cn2c1,79.8
C=CCN(Cc1ccccc1C)C(=O)CCC1CCCN(C)C1 (centres undefined),-2.9
CC(C)CN1C[C@@H]2CN(C(=O)c3ccnn3C)C[C@H]2C1=O,-6.2
O=C(Cc1ccc(OC(F)(F)F)cc1)N1CCc2[nH]cnc2C12CCCC2,-79.7*
CCOC(=O)c1c(-c2ccccc2)noc1C(C)=O,20.2
Cc1n[nH]c(C)c1C(=O)N1CCC(c2n[nH]c(=O)n2-c2ccccc2)CC1,-51.0
Cc1cc2cc(NC(=O)c3nc4ccccc4n(C)c3=O)cc(Cl)c2o1,28.1
O=C(CCn1nnc2ccccc21)Nc1nnc(COc2ccc(F)cc2)s1,-68.8
CCCCOc1ccc(C(=O)NCCc2csc(-c3ccc(OC)cc3)n2)cc1,-109.7*
Cc1nc2ccccn2c1-c1csc(NC(=O)c2ccc(Br)cc2)n1,-78.0*
Cc1cccc(-c2[nH]c(C(C)(C)C)nc2-c2ccc3c(c2)OCO3)n1,-83.0*
COc1cc(N2CCC3(CC2)CNC(=O)CO3)ncn1,-21.9
Cc1cc(C)n(Cc2nc(-c3ccc(NC(=O)c4ccccc4)cc3)oc2C)n1,1.2
C=CC(=O)Nc1cccc(Nc2nc(Nc3ccc(NC4CN(CCF)C4)cc3OC)ncc2C(F)(F)F)c1,12.5
Cn1nc(C(C)(C)C)cc1C(=O)Nc1c(-c2ccccc2)c(C(F)(F)F)nn1C,-95.4*
O=C(N1CCN(c2nc3ccccc3s2)CC1)N1c2ccccc2Sc2ccccc21,-17.8
CCOc1cccc(C2c3[nH]c4ccccc4c3CCN2C(=O)c2ccc(OC)cc2)c1 (centres undefined),-92.5*
COC(=O)[C@@H]1C[C@H](NC(=O)c2cc(-c3ccccc3)nn2C)CN1C,6.3
COc1ccc(NC(=O)c2ccc(-c3ccc(-c4noc(C)n4)cc3C)cc2)cc1N1CCN(C)CC1,-71.5*!
CCOc1ccc(NC(=O)Cn2c(C)cc(C)nc2=O)cc1,19.5
CCCSCCCNC(=O)c1nc(Nc2ccc(F)cc2)c2ccccc2n1,-54.6
Cc1ccn(CCNC(=O)CCN2Cc3ccccc3C2=O)n1,59.2
O=C(NCCc1csc(-c2cccc(F)c2)n1)c1cccc(Br)c1,-81.3*
CS(=O)(=O)N1CCOCC2(CCN(C(=O)C3CCCO3)CC2)C1 (centres undefined),-1.1
Cc1ccc(Oc2ccc(CNC(=O)c3c(-c4ccncc4)noc3C)cc2)cc1,-84.1*
COc1ccc(CNC(=O)Cn2ncc3c(N4CCC(C)CC4)ncnc32)cc1,-85.2*
